The results in this text go back to PubChem BioAssay (NCATS).

Assay [1] addresses Rap guanine nucleotide exchange factor 3 (Homo sapiens) (UniProt O95398). Nature of the assay: Confirmatory qHTS for antagonist of cAMP-regulated guanine nucleotide exchange factor 3 (EPAC1) (AID 1645880). Note: nearly all actives have a fitted effect of over 55% in size. Note: potency is the fitted concentration of half-maximal effect. As to conditions: EPAC1 Rap1B-BODIPY-GDP exchange, fluorescence; series mostly up to 115 µM. The method, boiled down: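 Nucleotide exchange uses 100 nM EPAC1, 250 nM RAP1B-BODIPY-GDP and 50 uM GDP, with compounds in a concentration-titration series. After 5 min at room temperature, fluorescence (480 nm ex/540 nm em) is read every 5 min for 30 min. Data are normalized to control ATA and DMSO.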
A general note: Quantitative high-throughput screening tests each substance at several concentrations.

Assay [2] shares this target. Nature of the assay: Confirmatory qHTS for agonist of cAMP-regulated guanine nucleotide exchange factor 3 (EPAC1) (AID 1645881).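 Note: EPAC1 catalysed release of BODIPY-GDP from Rap1B seen as fluorescence loss; 100% = effect of cAMP agonist control; nearly all actives have a fitted effect of over 75% in size.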 As to conditions: EPAC1 Rap1B BODIPY-GDP exchange fluorescence; series mostly up to 154 µM.
In assay [3] the target is Rap guanine nucleotide exchange factor 4 (Homo sapiens) (UniProt Q8WZA2). The experiment in a line: Confirmatory qHTS for agonist of cAMP-regulated guanine nucleotide exchange factor 4 (EPAC2) (AID 1645884).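 Note: nucleotide exchange releases bodipy-GDP from Rap1 and this lowers its fluorescence; % is set by controls: 0 for no effect and ±100 for the full control effect; nearly all actives have a fitted effect of over 65% in size.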 As to conditions: EPAC2 GEF activity, Rap1B-BODIPY-GDP fluorescence; series mostly up to 154 µM.
Sequence of Rap guanine nucleotide exchange factor 4 (Homo sapiens) (Q8WZA2 whole entry, looked up): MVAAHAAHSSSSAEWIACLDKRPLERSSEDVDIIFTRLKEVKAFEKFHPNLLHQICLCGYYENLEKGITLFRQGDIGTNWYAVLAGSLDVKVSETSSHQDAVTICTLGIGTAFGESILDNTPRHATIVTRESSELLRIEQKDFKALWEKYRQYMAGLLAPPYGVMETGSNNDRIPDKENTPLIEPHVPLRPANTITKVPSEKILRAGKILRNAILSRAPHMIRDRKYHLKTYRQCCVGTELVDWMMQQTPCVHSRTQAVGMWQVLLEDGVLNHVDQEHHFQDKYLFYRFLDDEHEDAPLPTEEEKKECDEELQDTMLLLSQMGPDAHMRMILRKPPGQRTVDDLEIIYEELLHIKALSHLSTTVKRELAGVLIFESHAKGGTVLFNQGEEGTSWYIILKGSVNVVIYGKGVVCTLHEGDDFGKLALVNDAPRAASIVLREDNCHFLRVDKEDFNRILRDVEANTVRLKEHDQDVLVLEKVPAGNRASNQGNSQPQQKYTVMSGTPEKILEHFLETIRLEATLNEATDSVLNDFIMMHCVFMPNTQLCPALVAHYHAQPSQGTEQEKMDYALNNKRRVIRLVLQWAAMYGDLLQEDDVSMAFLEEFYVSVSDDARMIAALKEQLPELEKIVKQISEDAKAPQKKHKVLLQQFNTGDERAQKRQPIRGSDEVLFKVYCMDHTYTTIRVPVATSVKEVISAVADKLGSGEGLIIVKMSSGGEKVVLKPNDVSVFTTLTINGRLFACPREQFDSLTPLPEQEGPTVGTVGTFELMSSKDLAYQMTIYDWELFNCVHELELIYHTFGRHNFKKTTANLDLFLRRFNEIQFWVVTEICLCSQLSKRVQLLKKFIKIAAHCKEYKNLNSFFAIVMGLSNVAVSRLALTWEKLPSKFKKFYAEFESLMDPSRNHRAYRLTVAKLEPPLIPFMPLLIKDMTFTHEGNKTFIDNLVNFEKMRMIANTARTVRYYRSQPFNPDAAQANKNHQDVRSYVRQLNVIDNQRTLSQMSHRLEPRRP
Assay [4] has the same target. Nature of the assay: Confirmatory qHTS for antagonist of cAMP-regulated guanine nucleotide exchange factor 4 (EPAC2) (AID 1645885). For activity change, negative = inhibition: % is set by controls: 0 for no effect and ±100 for the full control effect. Note: nearly all actives have a fitted effect of over 25% in size. Note: potency is the fitted concentration of half-maximal effect. As to conditions: EPAC2 Rap1B-BODIPY-GDP exchange fluorescence, biochemical; series mostly up to 12.7 µM.
The target of assay [5] is Rap guanine nucleotide exchange factor 3 (Homo sapiens) (UniProt O95398). The experiment in a line: Counterscreen qHTS for antagonist of cAMP-regulated guanine nucleotide exchange factor 3 (EPAC1) (AID 1645888). Note: % of control where 0% means no effect. As to conditions: Rap1B-BODIPY-GDP nucleotide exchange, fluorescence; series mostly up to 154 µM. Put shortly: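 Measured: fluorescence of BODIPY-GDP bound to Rap1B, which falls as exchange proceeds. Conditions include 50 uM competing GDP, 5 and 30 min reads, and a later cAMP challenge for antagonist detection.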
Sequence of Rap guanine nucleotide exchange factor 3 (Homo sapiens) (O95398 whole entry, looked up): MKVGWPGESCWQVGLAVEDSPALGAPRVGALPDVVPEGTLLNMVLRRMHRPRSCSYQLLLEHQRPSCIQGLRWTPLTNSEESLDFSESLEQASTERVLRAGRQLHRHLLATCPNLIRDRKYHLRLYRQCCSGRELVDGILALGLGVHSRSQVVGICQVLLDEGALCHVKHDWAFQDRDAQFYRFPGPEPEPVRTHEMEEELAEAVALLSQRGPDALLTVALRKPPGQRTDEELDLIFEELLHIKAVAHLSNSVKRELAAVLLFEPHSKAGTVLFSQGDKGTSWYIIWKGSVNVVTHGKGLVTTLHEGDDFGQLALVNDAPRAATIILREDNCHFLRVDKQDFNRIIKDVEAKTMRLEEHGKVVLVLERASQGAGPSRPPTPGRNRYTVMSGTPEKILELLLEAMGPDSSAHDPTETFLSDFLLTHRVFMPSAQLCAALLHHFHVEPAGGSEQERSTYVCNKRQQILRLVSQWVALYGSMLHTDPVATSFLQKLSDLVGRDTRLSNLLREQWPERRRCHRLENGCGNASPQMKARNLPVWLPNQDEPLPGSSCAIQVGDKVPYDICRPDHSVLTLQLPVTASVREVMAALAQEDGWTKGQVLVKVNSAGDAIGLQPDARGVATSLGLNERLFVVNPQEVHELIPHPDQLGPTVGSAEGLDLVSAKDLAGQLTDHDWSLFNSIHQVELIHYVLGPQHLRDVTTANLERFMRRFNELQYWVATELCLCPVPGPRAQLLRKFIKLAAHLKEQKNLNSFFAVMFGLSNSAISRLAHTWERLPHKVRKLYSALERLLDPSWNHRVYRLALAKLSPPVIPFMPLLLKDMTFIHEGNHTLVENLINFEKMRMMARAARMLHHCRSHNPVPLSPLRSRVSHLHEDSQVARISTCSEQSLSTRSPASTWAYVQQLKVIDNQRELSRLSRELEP
On the technique in general: A counterscreen serves to expose hits that act by an unwanted route or on another target.

Records with an inconclusive call do not appear. Values without a mark were called inactive. Calls of active or inactive are those of the source. Calls come from the whole dose curve; as a rule, active = well fitted curve in the direction sought with a large enough effect; inconclusive = small, poorly fitted or top-dose-only effect, or another doubt; inactive = no such curve, though single readings can be large; an effect the other way counts as inactive or inconclusive.

Consider `Cc1ccc(S(=O)(=O)N2[C@@H](c3ccc(Br)cc3)C(C(=O)O)=CC[C@H]2c2ccc(Cl)c(Cl)c2)cc1`, for which the Potency was 67.5 µM (active) in assay [1] and 33.8 µM (active) in assay [4]. Moreover, the Potency entry in assay [2], in assay [3] and in assay [5] was “inactive” in each case.
Consider `COc1cc(/C=C(/C#N)c2nc(-c3cc4ccccc4oc3=O)cs2)ccc1O`, for which the Potency entry in assay [1], in assay [2], in assay [3] and in assay [5] was “inactive” in each case. In addition, the outcome in assay [4] was “inactive [at 12.7 µM]”.
For the molecule `COc1cccc2sc(N3CCN(c4nc5ccccc5s4)CC3)nc12`, the Potency result in assay [1], in assay [2] and in assay [4] was “inactive” throughout. For the same molecule, the activation in assay [3] is 2.2% [at 17.1 µM, percent relative to cAMP agonist control]. The activity change, negative = inhibition in assay [5] was -13.4% [at 30.8 µM].
As for `CCOc1ccc(-n2c(=O)[nH]cc(C(=O)Nc3ccc(OC)c(OC)c3)c2=O)cc1`, the Potency result in assay [1], in assay [2], in assay [3], in assay [4] and in assay [5] was “inactive” in each case.
With `CC1(C(=O)NS(=O)(=O)c2ccc(F)cc2F)CCN1C(=O)C1(c2ccc(Cl)cc2)CCC1` (stereo not given), in assay [1], the Potency is 9.53 µM (active). In addition, the Potency entry in assay [2], in assay [3], in assay [4] and in assay [5] was “inactive” in each case.
For the molecule `Cc1cc(OC(C)C(=O)NCCc2c[nH]c3ccccc23)c2c(C)cc(=O)oc2c1` (stereo not given), the Potency entry in assay [1], in assay [2], in assay [3], in assay [4] and in assay [5] was “inactive” in each case.
With `CCOc1ccc(S(=O)(=O)n2ccc(C)n2)c2ccccc12`, the Potency result in assay [1], in assay [2], in assay [3], in assay [4] and in assay [5] was “inactive” each time.
With `CCCNC(=O)c1ccc2c(=O)c(O)c(-c3ccsc3)[nH]c2c1`, the Potency result in assay [1], in assay [2] and in assay [4] was “inactive” in each case. Also, in assay [3], the activation is -5.87% [at 17.1 µM, percent relative to cAMP agonist control]. For the same molecule, the activity change, negative = inhibition in assay [5] was -0.0367% [at 30.8 µM].
Regarding `O=C1/C(=C/C=C/c2ccco2)SC(=S)N1NS(=O)(=O)c1ccccc1`, the Potency in assay [1] is 5.62 µM (active). In addition, the Potency result in assay [2] and in assay [4] was “inactive” in each case. In addition, the activation in assay [3] was 11.3% [at 17.1 µM, percent relative to cAMP agonist control]. The activity change, negative = inhibition in assay [5] is 17.5% [at 30.8 µM].
Take `O=C(O)COc1ccc(NC(=O)C(c2ccccc2)c2ccccc2)cc1`: the Potency entry in assay [1], in assay [2], in assay [3] and in assay [5] was “inactive” in each case. Also, the Potency in assay [4] was 33.8 µM (active).
Consider `CCOc1ccc(C(=O)NCC(=O)NCC(c2ccco2)N2CCCCC2)cc1OCC` (stereo not given), for which the Potency entry in assay [1], in assay [2] and in assay [4] was “inactive” throughout. Also, in assay [3], the activation is -0.0767% [at 17.1 µM, percent relative to cAMP agonist control]. Besides, the activity change, negative = inhibition in assay [5] was -4.11% [at 30.8 µM].
Regarding `Cc1ccc(S(=O)(=O)N2CCN(CC(=O)Nc3ccccc3C(=O)NC3CC3)CC2)cc1`, the Potency entry in assay [1], in assay [2] and in assay [4] was “inactive” in each case. Moreover, in assay [3], the activation was 6.96% [at 17.1 µM, percent relative to cAMP agonist control]. Also, the activity change, negative = inhibition in assay [5] is -3.04% [at 30.8 µM].
Regarding `Cc1nn(CSc2c(F)c(F)c(F)c(F)c2F)c(C)c1[N+](=O)[O-]`, the Potency result in assay [1], in assay [2] and in assay [4] was “inactive” in each case. For the same molecule, the activation in assay [3] is 0.798% [at 17.1 µM, percent relative to cAMP agonist control]. Further, in assay [5], the activity change, negative = inhibition was -18.4% [at 30.8 µM].
For the molecule `CCOC(=O)C1=C(C)Nc2nnnn2C1c1ccc(OC)c(Br)c1` (stereo not given), the Potency entry in assay [1], in assay [2] and in assay [4] was “inactive” in each case. Besides, the activation in assay [3] is 8.47% [at 17.1 µM, percent relative to cAMP agonist control]. For the same molecule, the activity change, negative = inhibition in assay [5] is 1.39% [at 30.8 µM].
With `COC(=O)c1ccc2nc(-c3ccc(C)cc3)c(Cc3ccc(C)cc3)n2c1`, the Potency entry in assay [1], in assay [2], in assay [3] and in assay [5] was “inactive” throughout. Moreover, the Potency in assay [4] was 37.9 µM (active).
Consider `Oc1ccc(Br)cc1C=Nc1cccn2cc(-c3ccccc3)nc12`, for which the Potency in assay [1] was 84.9 µM (active); in assay [4], 75.7 µM (active). For the same molecule, the Potency result in assay [2], in assay [3] and in assay [5] was “inactive” in each case.
Regarding `CCC(=Cc1ccccc1OC)c1ccncc1`, the Potency entry in assay [1], in assay [2], in assay [3], in assay [4] and in assay [5] was “inactive” throughout.
On to `Cc1ccn2cc(CNC(=O)c3cccs3)nc2c1`, for which the Potency entry in assay [1], in assay [2], in assay [3], in assay [4] and in assay [5] was “inactive” in each case.
Regarding `COCCCn1c(=N)c(C(=O)NCc2cccnc2)cc2c(=O)n3cc(C)ccc3nc21`, the Potency entry in assay [1], in assay [2], in assay [3], in assay [4] and in assay [5] was “inactive” in each case.
In the case of `Cc1cccnc1NC(=O)c1ccc(S(=O)(=O)N2CC(C)OC(C)C2)cc1` (stereo not given), the Potency entry in assay [1], in assay [2], in assay [3], in assay [4] and in assay [5] was “inactive” each time.
In the case of `CC1(C(=O)NS(=O)(=O)c2cccs2)CCN1C(=O)C1(c2ccc(Cl)cc2)CCC1` (stereo not given), the Potency in assay [1] was 15.8 µM (active). Besides, the Potency entry in assay [2] and in assay [4] was “inactive” each time. For the same molecule, in assay [3], the activation was 1.54% [at 17.1 µM, percent relative to cAMP agonist control]. Also, the activity change, negative = inhibition in assay [5] is -14.6% [at 30.8 µM].
For `O=C(Nc1ccccc1)c1ccccc1Br`, the Potency result in assay [1], in assay [2], in assay [3], in assay [4] and in assay [5] was “inactive” each time.
For `COc1cc(Nc2cc(C)nc3ncnn23)cc(OC)c1`, the Potency result in assay [1], in assay [2], in assay [3], in assay [4] and in assay [5] was “inactive” each time.
